The source of these data is PubChem BioAssay AID1671193 (National Center for Advancing Translational Sciences (NCATS), 2021).

Structures are written as SMILES. The campaign covered roughly 150,000 compounds. About 180 (0.12%) were called active. Entries that show only a call come without a potency. Roughly 6% stayed inconclusive and do not appear here. Calls come from the whole dose curve; as a rule, active = well fitted cell-killing curve with a large enough effect; inconclusive = small, poorly fitted or top-dose-only effect, or effect the other way; inactive = flat fitted curve, though single readings scatter. Many of the other results were omitted from the sample, so actives are more common in it than they were.

The assay can be described thus: GF-AFC viability counterscreen for inhibitors of alpha-synuclein gene (SNCA) expression. Note: nearly all actives have a fitted effect of over 30% in size. The following applies: HEK-293-SNCA-luc viability, GF-AFC fluorescence, 24 h; series mostly up to 57.1 µM. From the text: Assay Submitter (PI): Daniel R. Scoles Ph.D.
Department of Neurology, University of Utah, Salt Lake City, Utah
Accumulation of alpha-synuclein is a main underlying pathological feature of Parkinson's disease (PD) and alpha-synucleinopathies, for which lowering expression of the alpha-synuclein gene (SNCA) is a potential therapeutic avenue. Using a cell-based luciferase reporter of SNCA expression we performed a quantitative high throughput screen (qHTS) of 155,885 compounds in dose response. The screening assay was generated using genome editing to insert the luciferase gene downstream and in frame of the SNCA gene in HEK-293 cells (1). A viability counterscreen using GF-AFC was used to eliminate cytotoxic and false positive compounds. After in silico analysis (clustering, removal of frequent hitter nuisance chemotypes), inhibitor compounds from the primary screen were selected for follow up and re-tested at 11-doses in the SNCA-luc cells (luciferase and GF-AFC confirmation), and in CMV-luc expressing cell line to flag general transcriptional repressors.
Described herein are the results of the GF-AFC viability counterscreen for SNCA inhibitors; inactivity (no decrease in fluorescence signal, not cytotoxic) is the desired output for this assay.
1. Dansithong, W., Paul, S., Scoles, D. R., Pulst, S. M., and Huynh, D. P. (2015) Generation of SNCA Cell Models Using Zinc Finger Nuclease (ZFN) Technology for Efficient High-Throughput Drug Screening. PLoS ONE 10, e0136930.
SEQUENCE No. (e.g., 1, 2, 3, etc.); […] (e.g., Cells, Incubation, Reagent, etc.); VALUE; DESCRIPTION
1; Cells; 4 uL; Dispense 1500 HEK-293-SNCA-luc cells/well into Greiner 1536-well white / solid bottom tissue culture treated plate. The plate was covered with metal lids with gas-exchange holes.
2; Incubate; 24 hours; Incubate at 37C, 5% CO2, 95% RH.
3; Compounds; 23 nL; Compounds and controls were transferred via a Kalypsys Pin Tool (Wako USA) equipped with a 1536-slotted pin array. The plate was covered with metal lids with gas-exchange holes.
4; Incubate; 24 hours; Incubate at 37C, 5% CO2, 95% RH.
5; Dispense; 1 uL; Dispense Gly-Phe-7-amino-4-trifluoromethylcoumarin (GF-AFC, prepared at 125 uM in PBS) was added. The plate was covered with metal lids with gas-exchange holes.
6; Incubate; 30 min; Incubate at 37C, 5% CO2.
7; Detector; Fluorescence; Measure fluorescence with ViewLux microplate reader (PerkinElmer) equipped with 405/10 excitation and 540/25 emission filters.
8; Dispense; 3 uL; Dispense ONE-Glo ([…]) lucifase detection reagent was added to each well. Plates were covered with metal lids with gas-exchange holes.
9; Incubate; 15 min; Incubate at room temperature.
10; Detector; Luminescence; Measure luminescence with ViewLux microplate reader (PerkinElmer) equipped with clear filters.
NOTES (numbers refer to sequence above)
1; HEK-293-SNCA-luc were cultured and suspended in phenol-red free DMEM (4.5 g/L glucose, 25 mM HEPES, cat #21063 (Thermo)).
3; Compounds were added to the assay plate in an 11-point intra plate dose response, 1:3 titration in DMSO with a final concentration range of […]. Vehicle-only plates, with DMSO being pin-transferred to every well, were inserted at the beginning of screening runs to confirm expected assay performance. Activity was normalized to wells containing medium only (-100% activity, full inhibition) and SNCA-luc cells treated with DMSO vehicle control (0% activity), contained on the same plate as test samples.
10; Signals were analyzed, and dose-response curves were fit using the Hill equation. Compounds in curve classes -1.1, -1.2, -2.1, -2.2 in the SNCA-luc assay were considered active. Compounds were eliminated from further consideration if also active (curve class -1.1, -1.2, -1.3, -1.4, -2.1, -2.2, -2.3, -2.4) in the GF-AFC cytotoxicity assay.
A general note: A counterscreen serves to expose hits that act by an unwanted route or on another target.
On to `O=C(NC1CCN(c2cc(-c3cccs3)[nH]n2)C1)c1ccc(Br)cc1` (centres undefined), for which the Potency entry was “inactive”. `CCc1ccc(NC(=O)Cn2ccn3nc4c(c3c2=O)CCCC4)cc1`: the Potency entry was “inactive”.

`Cc1noc2c(Nc3ccc(Cl)cc3)cc(-c3cccnc3)nc12`: the Potency result is “inactive”.

Turning to `CCOC(=O)c1cccc(NC(=O)c2ccc3c(c2)N(C)C2CCCCN2C3=O)c1` (centres undefined), the activity change, negative = cytotoxicity was 4.91% [at 12.5 µM] (inactive). On to `CN(C(=O)CN1C(=O)NC2(CCOCC2)C1=O)c1ccccc1`, for which the Potency entry is “inactive”. The same measure, in the same setting: under `Cn1nccc1C(=O)NCCC1CCN(C(=O)Nc2ccccc2)CC1` stands “inactive”. On the same count and under the same terms, the entry for `O=C(NCc1ccc(F)cc1)C1CCCN(c2ccnc3ccnn23)C1` (centres undefined) is “inactive”; for `O=C(NC1CCN(c2nc3ncccc3o2)CC1)c1ccc(Cl)nc1` it is “inactive”; for `O=C(NCc1cccc(Cl)c1)C1CCc2nnc(-c3cccc(C(F)(F)F)c3)n21` (centres undefined) it is “inactive”. Same read-out and setting: under `Cc1ccc(OCc2nc(C3CCN(C(=O)Cc4cccc(F)c4)CC3)no2)cc1` stands “inactive”. `O=C(c1ccco1)N1CCC(O)(c2ccccc2)[C@H](N2CCCC2)C1` (some centres undefined): the Potency result was “inactive”. The same measure, in the same setting: under `Cc1nc(N(C)C)ncc1C(=O)NC(C(=O)O)c1c(C)n[nH]c1C` (centres undefined) stands “inactive”; under `COC(=O)[C@@H]1Cc2c([nH]c3ccccc23)[C@H]2C[C@@H](NCCN3CCOCC3)C[C@@H](c3ccccc3)N21`, “inactive”. With `COc1ccccc1CN1C(=O)COC[C@@H]1[C@H](O)c1ccc(NC(=O)c2ccc(C#N)cc2)cc1`, the Potency entry is “inactive”. On the same count and under the same terms, the entry for `Cc1cccc(-c2nc3ccc(C(=O)N4C(C)CCCC4C)cc3o2)n1` (centres undefined) is “inactive”; for `CCc1ccccc1NC(=O)N1CCCC(Cn2c(C)nc3cccnc32)C1` (centres undefined) it is “inactive”; for `COc1ccc(N2CCN(c3nc(C(=O)NC4CCCCCC4)cs3)CC2)cc1` it is “inactive”. On the same count and under the same terms, under `COCCOC1CN(C2CCN(S(=O)(=O)c3cccs3)CC2)C12CCCCC2` (centres undefined) stands “inactive”; under `O=C(COc1ccc(F)cc1)NC1CCN(c2cc(-c3ccccc3)[nH]n2)CC1`, “inactive”; under `FC(F)(F)c1cccc(C2=NOC3(CCCN(Cc4ccccn4)C3)C2)c1` (centres undefined), “inactive”. Turning to `O=C(Cc1ccc(F)cc1)N1CCC(n2cc(-c3nc(-c4ccccc4)no3)nn2)CC1`, the Potency result was “inactive”. The same measure, in the same setting: under `COCCOc1ccc(-c2noc([C@@H]3CCCN3C3CCC3)n2)cn1` stands “inactive”; under `COC(=O)[C@@H]1Cc2ncn(Cc3ccccc3)c2CN1C(=O)CC(C)(C)C`, “inactive”; under `O=C(CCC1CCN(S(=O)(=O)c2ccccc2)CC1)NCCc1ccccc1`, “inactive”. Same read-out and setting: the entry for `O=C(NC1CCN(c2ccnc3ccnn23)C1)c1ccccc1F` (centres undefined) is “inactive”. Same read-out and setting: under `Cc1ccc(S(=O)(=O)N2CCCN(C)c3ccccc32)cc1Cl` stands “inactive”; under `Cc1ccnc(NC(=O)C2CC(=O)N(c3n[nH]c4cc(Br)ccc34)C2)c1` (centres undefined), “inactive”. Turning to `CC(=O)c1c(C)nn(C(C)CC(=O)N2C[C@H]3CC=CC[C@H]3C2)c1C` (some centres undefined), the Potency result is “inactive”.

Regarding `Cc1c(C(F)(F)F)nc(-c2ccc(CN3CCNCC3)cc2)[nH]c1=O`, the Potency entry was “inactive”. The same measure, in the same setting: under `CCOC(=O)C1CCCN(C(=O)C2CCc3nnc(CN[S+](C)(=O)[O-])n32)C1` (centres undefined) stands “inactive”; under `Cn1ccnc1CNCC1(COc2ccc(C(F)(F)F)cn2)C[C@@H](O)[C@@H](O)C1` (some centres undefined), “inactive”.

As for `CC(C)Oc1ccc(CN2CCCC(COc3ccccc3C(=O)N3CCCC3)C2)cc1` (centres undefined), the Potency entry is “inactive”. Same read-out and setting: under `COC(=O)N1CCC(C(=O)N2CCC3(CC2)CC(=O)Nc2ccccc2O3)CC1` stands “inactive”. For the compound `COc1ccc(NC(=O)c2nc3sccn3c2-c2cccnc2)cc1`, the Potency result is “inactive”. In the case of `O=C(Nc1ccc(C(F)(F)F)cc1)C1=NO[C@@H]2CN(CCc3ccccc3)C[C@H]12`, the Potency entry is “inactive”. Still for that read-out and setting: under `O=C(O)CCNC(=O)Cn1nc2c(cc1=O)CCCC2` stands “inactive”; under `CCCN(Cc1nccn1C)C(=O)c1ccccc1C1CCNC1` (centres undefined), “inactive”. On the same count and under the same terms, under `CC(C)Cn1c(=O)c(C(=O)NCc2ccccc2Cl)nc2cccnc21` stands “inactive”.

Take `O=C1Nc2ccccc2CC12CCCN2Cc1ccccc1` (centres undefined): the Potency entry was “inactive”. Still for that read-out and setting: the entry for `COc1cccc(CNC(=O)c2cc(-c3ccccc3)nc3c2cnn3C)c1` is “inactive”; for `CN(C)Cc1cccc(-c2cc(-c3ccncc3)c3cncn3c2)c1` it is “inactive”. As to `O[C@@H]1C[C@@H](c2nc(-c3ccc4c(c3)OCO4)no2)N(Cc2ccc(-c3ccccn3)cc2)C1`, the Potency result is “inactive”. `Oc1ccccc1CN1CCC(O)(c2csc(CN3CCN(c4ccccn4)CC3)n2)CC1`: the Potency entry is “inactive”.

For the compound `O=C(NCc1ccnc2[nH]ccc12)c1ccccn1`, the activity change, negative = cytotoxicity is 2.85% [at 87.6 µM] (inactive).
